Hits are enriched below; roughly 7.4% of the tested compounds scored in any of these assays.
FXIIa mix inh: inhibitors of human coagulation factor XIIa, pooled mixtures | P00748 | inhibition, % at 5 µM | purified FXIIa, fluorogenic substrate | hit rate 0.2% among 62,000 | AID 684
D1 mod: allosteric modulators of human D1 dopamine receptor; HEK293 D1, CRE-luciferase, dopamine EC30 potentiation; actives deviate in either direction; B-score at 10 µM; hit rate 5.9% among 58,000;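 active = luminescence count or its row- and column-corrected plate score outside the 99.7% band of the plate's sample wells, on either side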
Target sequence (P21728 whole entry, looked up): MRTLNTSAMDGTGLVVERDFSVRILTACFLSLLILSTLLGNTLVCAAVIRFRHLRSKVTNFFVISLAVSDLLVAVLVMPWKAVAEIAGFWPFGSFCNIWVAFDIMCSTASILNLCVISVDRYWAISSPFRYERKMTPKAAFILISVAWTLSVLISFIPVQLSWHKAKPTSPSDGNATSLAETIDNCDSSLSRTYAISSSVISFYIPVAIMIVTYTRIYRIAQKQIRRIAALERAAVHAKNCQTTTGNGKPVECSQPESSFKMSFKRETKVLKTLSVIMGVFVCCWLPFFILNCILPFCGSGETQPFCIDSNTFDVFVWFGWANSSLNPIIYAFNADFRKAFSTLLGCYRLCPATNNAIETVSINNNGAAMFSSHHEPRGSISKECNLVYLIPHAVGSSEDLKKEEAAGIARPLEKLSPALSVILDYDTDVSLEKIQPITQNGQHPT
M1 agonist: agonists of M1 muscarinic receptor; CHO-M1 cells, Fluo-4 calcium fluorescence, agonist mode; stronger effect = higher value; B-score at 10 µM; hit rate 3% among 64,000; AID 626;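 active = fluorescence rise, raw or as B-score row- and column-corrected plate score, outside the 99.7% band of its plate's samples, either direction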
FXIa inh mix: blocks human factor XIa in pooled compound mixtures. inhibition, % at 5 µM. purified FXIa, fluorogenic substrate. hit rate 0.19% among 62,000. P03951;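 note: each value is inhibition by a whole ten-compound pool holding the compound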
M1 antagonist: blocks the rat M1 muscarinic receptor response to acetylcholine. P08482. CHO-M1 cells, Fluo-4 calcium, ACh EC80 antagonist mode; stronger effect = lower value. B-score at 10 µM. hit rate 3.4% among 64,000;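 active = calcium fluorescence response, raw or row-and-column corrected B-score, differing from the plate sample mean either way at a set confidence level, mostly lower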
hDAT+cocaine: modulates human dopamine transporter uptake under cocaine; Q01959; LLC-PK1 hDAT cells, [14C]-dopamine uptake with cocaine IC80; actives deviate in either direction; B-score at 10 µM; hit rate 1.3% among 110,000;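 active = Z score or B-score, a plate-position-corrected score, falls beyond the plate's 99.7% confidence bounds, in either direction; inactive = both scores lie inside the 99.7% bounds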
D1 PAM confirm: confirmation of human D1 dopamine receptor allosteric modulators; shares compounds with D1 mod; HEK293 D1 CRE-luciferase, dopamine EC30 potentiation; stronger effect = higher value; luminescence at 10 µM; hit rate 88% among 2,200;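 active = luminescence in either of two replicates above the same-plate mean plus 3 SD of the low-dose dopamine control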
D1 no dopamine: D1 (human) signaling in absence of dopamine; HEK293 D1 CRE-luciferase, luminescence, no dopamine; stronger effect = higher value; shares compounds with D1 mod; luminescence at 10 µM; AID 646; hit rate 0.8% among 1,900; in the data active = luminescence above about 3900
Isoprot counter: isoproterenol response counter-screen activity for D1 modulators; shares compounds with D1 mod; HEK293 D1 CRE-luciferase, isoproterenol EC30 counter-screen; calls only at 10 µM; hit rate 63% among 2,200;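 active = luminescence in either replicate above plate mean of wells with a partly effective reference agonist dose plus 3 SD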;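 note: isoproterenol raises cAMP through native beta-adrenoceptor Gs so signal bypasses D1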
Hits are given with their value; 0 = inactive; - = no result shown; + = active, no number. Cut-off read from the data, not from the text of the source, unless noted: active = inhibition above about 20% (passing the limit was not always enough); inactive = the rest.

SMILES	FXIIa mix inh	D1 mod	M1 agonist	FXIa inh mix	M1 antagonist	hDAT+cocaine	D1 PAM confirm	D1 no dopamine	Isoprot counter
N#CC1=C(N)Oc2cc(N)ccc2C1C1CC=CCC1 (configuration not stated)	0	-	0	0	0	0	-	-	-
CCc1nc(NC(C)C)c2oc3ccccc3c2n1	0	22	0	0	0	0	7576	-	+
CCCCCn1c(Sc2nc3ccccc3s2)nc2c1c(=O)[nH]c(=O)n2C	0	17	0	0	0	0	22672	0	+
COc1ccc(Nc2nc(N)nc(CSc3n[nH]c(-c4ccccc4)n3)n2)cc1	0	5.03	0	0	0	0	6616	0	+
CCOC(=O)C(C)c1nc2ccccc2[nH]c1=O (configuration not stated)	-	-	0	-	0	0	-	-	-
COC(=O)Nc1sc(C(=O)N(C)C)c(C)c1C(=O)OC	-	-	-	-	-	0	-	-	-
COc1ccc(-c2noc(CN(C(=O)c3ccc(OC(C)=O)cc3)C(C)C)n2)cc1OC	0	3.9	0	0	0	0	7848	0	+
Cc1ccc(-c2nnc(CSc3nc(C)nc4sc(C)c(C)c34)o2)cc1	0	0	0	0	0	0	-	-	-
O=C(c1ccc2c(=O)n(C3CCCC3)c(=S)[nH]c2c1)N1CCN(C2CCCCC2)CC1	0	0	0	0	0	-	-	-	-
CCOC(=O)c1c(C)nc(C)c(C(=O)OCC)c1-c1ccc(OC)cc1	-	-	-	-	-	0	-	-	-
CCOC(=O)c1[nH]c(C)c(C(=O)NC2CCN(C(=O)OCC)CC2)c1C	0	2.1	0	0	0	0	0	0	0
C=CCNc1sc(C(=O)C(C)(C)C)c(N)c1C#N	0	9.3	0	0	0	0	21312	0	0
CCOC(=O)c1oc2ccccc2c1NC(=O)c1cccc(OC)c1OC	0	16	0	0	0	0	20936	0	+
CCSc1oc(-c2ccco2)nc1S(=O)(=O)c1ccc(F)cc1	0	4.6	0	0	0	0	11820	0	0
C=CCn1cc(C(=O)NCCCOC)c(=O)c2cc(S(=O)(=O)N(CC)CC)ccc21	0	0	0	0	0	0	-	-	-
NCc1ccc(-c2nc3ccccc3o2)cc1	0	0	0	0	0	-	-	-	-
CN(CCOc1ccc(-c2ccn(S(=O)(=O)c3c(Cl)cccc3Cl)n2)cc1)c1ccccn1	-	-	-	-	-	0	-	-	-
CC(C)Cn1c(NCCN(C)C)nc2c1c(=O)[nH]c(=O)n2C	0	0	0	0	0	0	-	-	-
CCC(=O)Nc1nonc1-c1nc2ccccc2n1CCC(C)C	0	0	0	0	0	0	-	-	-
CCOC(=O)c1c(NC(=O)Cc2cccs2)sc(C)c1C	0	13	0	0	0	0	15008	0	+
CCOC(=O)c1sc(NC(NC(=O)c2ccco2)(C(=O)OC)C(F)(F)F)nc1C (configuration not stated)	0	5.6	0	0	0	0	8940	0	+
CCOc1ccc(-c2nc(-c3cccnc3)no2)cc1OCC	-	-	-	-	-	0	-	-	-
CCOC(=O)C(O)(CCC(O)(C(=O)OCC)C(=O)OCC)C(=O)OCC	-	5	0	-	0	0	6712	0	0
CCC1Oc2ccccc2N(CC(=O)NCCCN2CCCCC2C)C1=O (configuration not stated)	0	0	0	0	0	0	-	-	-
COc1ccc(-c2noc(COc3ccc4c(c3)OCO4)n2)cc1OC	0	0	0	0	0	0	-	-	-
SMILES	FXIIa mix inh	D1 mod	M1 agonist	FXIa inh mix	M1 antagonist	hDAT+cocaine	D1 PAM confirm	D1 no dopamine	Isoprot counter
c1cc2c(cc1C1=Nn3c(nnc3C3CCCCC3)SC1)OCO2	0	28	0	0	0	0	25488	0	+
CCOc1ccc(CCNC(=O)C(C)n2nc(C)n3c(cc4occc43)c2=O)cc1OCC (configuration not stated)	0	0	0	0	0	0	-	-	-
CCCOc1ccc(N2C(=O)CC(N3CCN(c4ccccc4F)CC3)C2=O)cc1 (configuration not stated)	0	-	0	0	0	0	-	-	-
Cc1cc(C)nc(NCCCc2ccccc2)n1	0	-	-	0	-	0	-	-	-
Cc1nc(SCC#N)c2c(C)c(C)sc2n1	0	5.79	0	0	0	0	13352	0	+
CCCn1nc(NC(=O)c2ccncc2)c2cc3ccccc3nc21	0	8.38	0	0	0	0	12660	-	+
CCOC(=O)c1c(-c2ccc(C)o2)csc1N	0	0	0	0	0	0	-	-	-
CCn1c(=O)c(C(C)=O)nc2ccccc21	0	0	0	0	0	0	-	-	-
CCOC(=O)C(CCC#N)(CCC#N)C(=O)OCC	0	0	0	0	0	0	-	-	-
O=C(Cc1cccc2ccccc12)OCn1nnc2ccccc2c1=O	-	-	-	-	-	0	-	-	-
O=C(CSc1ncc(C(F)(F)F)cc1Cl)N1CCN(S(=O)(=O)c2ccc3ccccc3c2)CC1	-	-	-	-	-	0	-	-	-
COc1ccc2[nH]c(C)c(C(=O)CN3CCc4cc(OC)c(OC)cc4C3)c2c1	-	-	0	-	0	0	-	-	-
N#Cc1ccccc1/C=N/Nc1nc(-c2ccccc2)c2cc(Cl)ccc2n1	-	-	-	-	-	0	-	-	-
COc1cc2c(cc1OC)/C(=C/C#N)NC(C)(C)C2	0	10	0	0	0	0	16360	0	+
C=C(C)c1cccc(C(C)(C)NC(=O)Nn2cnnc2)c1	0	6	0	0	0	0	0	0	0
N#Cc1cc2ccccc2nc1SCc1ccccn1	0	4.44	0	0	0	0	8624	-	+
N#CCSc1nc2c(sc(=S)n2Cc2ccco2)c(=O)n1-c1ccc(F)cc1	0	3	0	0	0	0	10848	0	0
COc1ccc(C2CC(=O)c3cnc(NC(=O)c4ccccc4)nc3C2)cc1OC (configuration not stated)	0	4.57	0	0	0	0	9012	0	+
CCc1c(C)sc(NC(=O)OC)c1C(=O)N1CCCCC1	0	0	0	0	0	-	-	-	-
CCSc1nnc(NC(=O)CSc2nc3c(c(=O)n2C)SC(C)C3)s1 (configuration not stated)	-	0	0	-	0	0	-	-	-
N#Cc1cc2c(nc1SCc1cccnc1)CCCC2	0	9.6	0	0	0	0	12820	0	+
CCO[C@@H]1OC(C(N)=O)=C[C@H](c2ccc3c(c2)OCO3)[C@H]1CCCO	-	-	-	-	-	0	-	-	-
COC(=O)C(C)Sc1nc2c(c(=O)[nH]c(=O)n2C)n1CCC(C)C (configuration not stated)	-	9.9	0	-	0	0	21460	0	+
COc1ccc(C(=O)CC(Nc2ccc([N+](=O)[O-])cc2)c2ccc(Cl)cc2)cc1 (configuration not stated)	-	-	-	-	-	0	-	-	-
